Measurements reported in ChEMBL document CHEMBL3988442, “University of Dundee, Small-Polar-MMV Screening Library” (2021).
The campaign covered roughly 48,000 compounds. About 13,000 (27%) showed an effect of 50% or more. Some of the results follow.

Test system: Wolbachia pipientis
Assay: Anti-Wolbachia Cell-Based Screen
Assay type: functional
Design: scale not given: in the data most compounds retested in dose-response had high values
Conditions: 5 µM

Compound	Percent Effect
CN(Cc1cccc(Cl)c1)C(=O)Cn1nc(-c2ccc(F)cc2)oc1=O	-8.099%
CC(CO)NC(=O)Nc1ccc(Cl)cc1OCC(F)(F)F (stereo not given)	-4.812%
Cc1cc(C)c2nc(CN3CCC(N4CCOC4=O)CC3)cc(O)c2c1	-3.092%
CC(CCc1ccccc1)NC(=O)Nc1cnn(CC(N)=O)c1 (stereo not given)	-0.3012%
Cc1ccc(NC2CCN(C(=O)c3ccc(Cl)o3)CC2)nn1	-2.526%
CCn1ccnc1CN1CCN(CC(O)c2ccccc2)CC1 (stereo not given)	-0.4709%
Cc1nnc(NCCc2coc(-c3ccccc3)n2)c(C#N)c1C	-1.856%
CC(NC(=O)CCCOc1ccccc1Cl)c1ccncc1 (stereo not given)	-5.122%
O=C(Nc1cccc(CN2CCC(CO)CC2)c1)c1cc(Cl)c[nH]1	101.9%
O=C(Cc1ccccc1)N1CCC2(CC1)CC(Nc1cnccn1)CO2 (stereo not given)	117.3%
COCCCN1CC2(CCCCN2C(=O)COC)CC1=O (stereo not given)	-19.41%
O=C1CC(c2ccsc2)c2sc(C(=O)O)c(-c3ccccc3)c2N1 (stereo not given)	15.35%
COC(C)C(=O)NS(=O)(=O)c1cccc2cc(C)cnc12 (stereo not given)	-12.97%
Cc1ccc2c(c1)c(CNC(=O)C1CCN(C(=O)C3CC3)CC1)nn2C	-8.87%
Cc1nn(C)c(Cl)c1C1CCCN1Cc1nc(-c2ccco2)no1 (stereo not given)	77.16%
CN(C)c1cc(CNC(=O)Nc2nnc(C3CC3)s2)ccn1	137.2%
CC(C(=O)N(C)C)N1CCc2onc(-c3cccc(F)c3)c2C1 (stereo not given)	-12.34%
Cc1cc(NCC2CCN(c3ccccc3)C2)n2ncnc2n1 (stereo not given)	0.02222%
CN(Cc1csc(-c2ccccc2)n1)C(=O)CCNS(C)(=O)=O	-10.81%
O=C(O)c1ccccc1-n1cc(CN2CCC(c3cc[nH]n3)C2)cn1 (stereo not given)	122.2%
CC(=O)N1N=C(c2ccco2)OC1C(=O)NCC(C)C (stereo not given)	108.9%
O=c1n(CCSCc2ccccc2F)nc2ccccn12	16.6%
c1cn(Cc2nnc(C3CCN(C4CCCCC4)CC3)n2C2CC2)cn1	13.15%
N#Cc1ccccc1N1CCCN(CC(=O)Nc2ccc(Cl)cn2)CC1	-6.971%

Compound	Percent Effect
COc1cc(N2CCC(c3nccn3Cc3ccccn3)CC2)ncn1	2.703%
CCc1nc2n(n1)CC(NCc1cnn(Cc3ccccc3)c1)CC2 (stereo not given)	87.86%
Cc1ccc(N2CCCC(NCc3ccc(C)s3)C2)nn1 (stereo not given)	102.5%
CNC(=O)CN1CCC(CN(C)Cc2ccccc2N(C)C)CC1	105.8%
Cc1nc(CNC(C)c2ccc(OCC(=O)NC3CC3)cc2)cs1 (stereo not given)	11.98%
CC(C)N1[C@H](CN2CCCC2)C[C@@H]2CN(Cc3ccoc3)CC[C@@H]21.O=C(O)C(F)(F)F.O=C(O)C(F)(F)F.O=C(O)C(F)(F)F	-12.2%
CCN1CCC(CC(=O)N[C@H](C(=O)O)c2cccc(F)c2F)CC1	0.01063%
O=C(Nc1ccc(-c2cscn2)cc1)C1CCCN(Cc2ccon2)C1 (stereo not given)	-5.748%
CCOc1cccc(C(C)NCc2c(C)nn(C)c2N(C)C)c1 (stereo not given)	98.21%
CN(Cc1ccco1)[C@@H]1CN(Cc2ccc(F)cc2)C[C@@H]2CCCO[C@@H]21.O=C(O)C(F)(F)F.O=C(O)C(F)(F)F	20.99%
CN(CCc1ccccn1)C(=O)c1cccs1.Cl	100.7%
CC(CO)(NC(=O)Nc1nnc(C(F)F)s1)C1CC1 (stereo not given)	-2.731%
CN(CC(N)=O)S(=O)(=O)c1ccc(F)cc1Cl	0.3339%
COCc1ccc(CNc2cncc(-n3cccn3)n2)cc1	105.5%
CS(=O)(=O)CCN(CCc1cccc(F)c1)C1CC1	102.8%
Cc1ccccc1C(=O)N1C[C@@H]2CCN(c3cccnc3)C[C@@H]2C1.O=C(O)C(F)(F)F	9.875%
OCC1CN(Cc2nc(C(F)(F)F)cs2)c2ccccc2O1 (stereo not given)	3.254%
COc1ccnc(NC2CCN(CC(=O)N3CCCC3)CC2)n1	-3.698%
Cc1ccnc(NCCNC(=O)Cc2c(C)[nH]c3c(C)ccc(C)c23)c1	-11.21%
Cn1cc(-c2nc(C3CCN(CC4CC4)CC3)cc3c2ncn3C)cn1	-12.1%
O=C1CC[C@H]2CN(Cc3ncc[nH]3)CC[C@H]2N1CC1CCNCC1	-8.264%
Cc1nnc([C@@H]2CC[C@@H]3[C@@H](CCN3C3CCOCC3)O2)o1	-2.772%
Cc1nn(C)c(C)c1C1COCCN1C(=O)c1n[nH]c2ccccc12 (stereo not given)	16.5%
Cc1nc(C(NC(=O)CC(F)(F)F)c2ccc(Cl)cc2)no1 (stereo not given)	0.7806%

Compound	Percent Effect
CC(C)CCC(C)NC(=O)c1ccc(OCC(N)=O)cc1 (stereo not given)	-5.752%
Cc1cccc(CN2C[C@@H]3OCCN(CC(=O)N(C)C)[C@@H]3C2)c1.O=C(O)C(F)(F)F	97.29%
CC(=O)N1CC2(CCN(C(=O)CO)CC2)c2cc(C)ccc21	-15.84%
CCc1ccc(C2CC(=O)Nc3cc(OC)c(NS(C)(=O)=O)cc32)o1 (stereo not given)	82.49%
O=C(N[C@]12CC1CN(C(=O)c1ccco1)C2)c1cccc(F)c1 (stereo not given in full)	-50.8%
COc1ccc2c(c1)CC(NC(=O)NCc1cccs1)CO2 (stereo not given)	-5.09%
Cc1cccc2cc(CN3CCC(N4CCCC4)CC3)c(=O)[nH]c12	-6.915%
CCCC1C=CCN1C(=O)c1cc(COc2ccc3c(c2)OCO3)[nH]n1 (stereo not given)	106.8%
CC(=O)N1CCC(c2cc3c(ncn3C)c(-c3cnn(C)c3)n2)CC1	-10.45%
CNC(=O)c1ccc(C(=O)N2CCCC(n3ccnc3)C2)cn1 (stereo not given)	118%
Cc1cnc(CNc2ncc(C)c(-c3cnn(C)c3)n2)cn1	99.76%
O=C(c1cc(F)ccc1F)C1CCN(C(=O)c2ccco2)CC1	137.2%
COc1cccc2c1N(C(=O)c1ccc(C)nc1)CCC2	2.178%
Cc1nnc(CCNC(=O)C2CC(=O)N(C(C)(C)C)C2)s1 (stereo not given)	-24.96%
CCN(CC(F)(F)F)C(=O)C1CCCN(Cc2ccno2)C1 (stereo not given)	-5.798%
O=C1C=CC=N/C1=C(/O)NCCNS(=O)(=O)N1CCCCCC1	-2.703%
Cc1nc(NCCc2ccc(Cl)cc2)cc(C(=O)N2CCCCC2)n1	24.03%
Cc1ccc(-c2cn3c(n2)CO[C@@H](CNCc2cnn(C)c2)C3)cc1	12.36%
O=C(CN1CCCC1Cn1cncn1)NCCOc1ccccc1 (stereo not given)	108.3%
O=C(NC1CCCC1)c1cc2c(s1)CCN2C(=O)c1ccccc1	94.77%
COC1CCN(C(=O)c2c(Cl)c3ccccc3n2C)CC1	-0.1607%
CNS(=O)(=O)c1cccc(C(C)NCc2cccc(C)c2C)c1 (stereo not given)	8.764%
